From PubChem BioAssay
VACV mCherry inh – qHTS for Stage-Specific Inhibitors of Vaccinia Orthopoxvirus: mCherry Reporter Primary qHTS; Potency, µM (series often up to 36.5 µM), inactives show at the highest dose activity change, negative = inhibition, actives largely listed as inhibitors; Vaccinia virus mCherry reporter infection, fluorescence; 0.63% of 310,000 active; AID 720579, 2013; calls by dose curve; tested in A549 cells; further: nearly all actives have a fitted effect of over 35% in size
Vaccinia Venus – qHTS for Stage-Specific Inhibitors of Vaccinia Orthopoxvirus: Venus Reporter Primary qHTS; Vaccinia virus Venus reporter expression, fluorescence; AID 720580, 2013; 0.46% of 330,000 active; Potency, µM (highest dose often 36.5 µM), without a hit: at the highest dose activity change, negative = inhibition, usual class: inhibitors; calls by dose curve; tested in A549 cells; further: nearly all actives have a fitted effect of over 30% in size
HCV inhibitor – qHTS Assay for Inhibitors of Hepatitis C Virus (HCV) | Huh7.5.1 HCVcc-Cre infection, luciferase reporter, 44 h | Potency, µM (highest dose often 41.8 µM), without a hit: at the top dose activity change, negative = inhibition, usual class: inhibitors | 3.4% of 340,000 active | AID 651820, 2012; active means well fitted inhibition curve with a large enough effect; inconclusive means small, poorly fitted or top-dose-only effect, or another doubt; inactive means no such curve, though single readings can be large or run the other way
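Infectious HCVcc-Cre (~0.5 moi) was added to cells just after compound, with cells seeded 4 h earlier at 1,000 per well. Luciferase activity after 44 h culture reported infection; substrate was incubated 15 min at room temperature before reading.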
* marks the source's active call; other numbers are inactive results; i = inactive; ? = inconclusive; . = no result shown; [ ] = another dose, or the depositor's remark. Hits are enriched below; roughly 3.3% of the tested compounds scored in any of these assays. On the % scale 0 is the no-effect control and ±100 the full control effect; potency means the concentration at half of the fitted maximal effect.

SMILES | VACV mCherry inh | Vaccinia Venus | HCV inhibitor
N#Cc1c(NC(=O)CN2CCN(S(=O)(=O)c3ccc4c(c3)OCCO4)CC2)sc2c1CCC2 | -7% | 1% | -5%
O=C(NC(c1ccccc1)c1c(O)ccc2ccccc12)c1ccccc1Cl (stereo not drawn) | . | . | 14µM*
CN(C)c1ccc(NC(=O)/C=C/c2c(Cl)cccc2Cl)cc1 | 28µM* | 6% | ?
COc1cccc(-n2c(=O)c3c(C)c(C(=O)N(C)C)sc3n(CC(=O)Nc3ccc(C)cc3Cl)c2=O)c1 | -4% | -11% | .
COc1ccccc1Cc1nc2ccccc2nc1SCC(=O)N(C)c1ccc(F)cc1 | i | -4% | .
CC(C)=N/N=c1\scc(C)n1Cc1ccco1 | -2% | 2% | 3%
CCn1nc(NC(=O)c2ccco2)c2cc3cc(C)ccc3nc21 | ? | -30% | ?
CCCN(Cc1cccs1)C(=O)Nc1ccccc1C | -3% | -1% | .
COc1cc(-c2nc(S(=O)(=O)c3ccc(Br)cc3)c(N3CCOCC3)o2)cc(OC)c1OC | -29% | -17% | .
Cc1cc(C)nc(Sc2ccc3nnnn3n2)n1 | 0.5µM* | 3.5µM* | 7%
CN1N=C(C(=O)N2CCOc3ccc(CN4CCCC(C(=O)c5cccnc5)C4)cc3C2)CCC1=O (stereo not drawn) | -12% | -7% | .
O=c1oc(-c2cccs2)nc2sc3c(c12)CCCC3 | i | -7% | 12%
CC(=O)Nc1ccc(N2CCC(C)CC2)c([N+](=O)[O-])c1 | -26% | -18% | 13%
CC[C@]12c3[nH]c4ccccc4c3CCN1C(=O)C(CC(=O)NCCc1ccccn1)C[C@@H]2C(=O)N1CCN(C(=O)c2ccco2)CC1 (stereo partly drawn) | i | -15% | 0.56µM*
COc1ccc(C(O)(CCc2ccccc2)CCN2CCCCC2)cc1 (stereo not drawn) | -11% | -14% | 32µM*
C[C@@H]1CN([C@@H](C)CO)C(=O)CCCn2nncc2CO[C@@H]1CN(C)C(=O)Nc1ccc(C(C)(C)C)cc1 | -6% | -4% | .
c1ccc(CNc2nc(-c3ccccn3)nc3ccccc23)cc1 | ? | -22% | 3.2µM*
COc1ccc(Br)cc1CN(C)C(=O)c1cnc(C)cn1 | . | . | 3%
COc1ccc2sc(-c3ccc(S(C)(=O)=O)cc3)c(-c3ccc(SC)cc3)c2c1 | -24% | -7% | ?
COc1ccc(NC(=O)c2cc(=O)[nH]c(=O)[nH]2)cc1S(=O)(=O)Nc1ccccc1Cl | i | -5% | 20%
CC(=O)O[C@@]12CO[C@@H]1C[C@@H](O)[C@@]1(C)C(=O)[C@H](O)C3=C(C)[C@@H](OC(=O)[C@H](O)[C@@H](NC(=O)c4ccccc4)c4ccccc4)C[C@@](O)([C@@H](OC(=O)c4ccccc4)C12)C3(C)C (stereo partly drawn) | ? | -21% | 0.32µM*
CCOc1ccccc1NC(=O)NNC(=O)c1ccc2ccccc2c1 | -27% | -23% | 10%
Cc1nonc1C(=O)N/N=C/c1ccc(O)cc1O | 8.9µM* | ? | ?
COc1ccc(-c2cn[nH]c2-c2ccc(OCc3ccccc3F)cc2O)cc1OC | ? | ? | 11µM*
COc1ccc(C(CNc2ccc(S(=O)(=O)N3CCN(C)CC3)cc2[N+](=O)[O-])N(C)C)cc1 (stereo not drawn) | -15% | -9% | 10µM*
SMILES | VACV mCherry inh | Vaccinia Venus | HCV inhibitor
COc1ccc(-c2noc(C3CCCN(C(=O)Nc4ccccc4F)C3)n2)cc1 (stereo not drawn) | -26% | -18% | ?
Cc1c(C)n(Cc2ccccc2)c2ncnc(NCCO)c12 | i | -16% | 8%
COc1ccc(CC(=O)Nc2cccc(S(=O)(=O)N3CCOCC3)c2)cc1OC | . | . | 3.5µM*
COc1ccc(-c2cc(OC(=O)c3ccc(F)cc3)c3c(C)oc(C)c3c(=O)c2)cc1OC | -8% | -7% | .
Cc1nnc(N2CCCC(C(=O)Nc3cccc(C(F)(F)F)c3)C2)c2nn(-c3ccccc3)c(C)c12 (stereo not drawn) | -29% | -20% | .
CCC(CC)COC(=O)C1=C(C)NC(=O)NC1c1ccc2c(c1)OCO2 (stereo not drawn) | 0% | -9% | 10µM*
Cc1ccc(C(=O)N2CCN(c3ccc(NC(=O)c4ccc(Br)o4)cc3)CC2)cc1 | ? | -23% | 10µM*
CCc1cc2c(NCc3ccccc3)nc(C)nc2s1 | . | . | 7.9µM*
C(=C\c1nc2ccccc2nc1/C=C/c1ccc2c(c1)OCO2)/c1ccc2c(c1)OCO2 | 22% | -10% | .
N#Cc1c(NC(=O)CSc2nnc(-c3ccncc3)n2CC2CCCO2)sc2c1CCCC2 (stereo not drawn) | -23% | -13% | 9%
Nc1ncnc2c1ncn2[C@@H]1O[C@H](COP(=O)(O)OP(=O)(O)CP(=O)(O)O)[C@@H](O)[C@H]1O | -10% | -4% | .
CN(Cc1ccc(Cl)c(Cl)c1)C(C(=O)NCc1ccccc1)c1ccco1 (stereo not drawn) | ? | -5% | .
Cc1ncc(N=Nc2ccccc2Cl)c(-c2ccccc2)n1 | . | -5% | -4%
COc1cc(NC(=O)N2CCc3nc(NCc4cccc(Oc5ccccc5)c4)ncc3C2)cc(OC)c1OC | 10µM* | ? | .
Cc1ccc(-c2csc(N3CCN(CCCn4c(C(F)(F)F)nc5ccccc54)CC3)n2)cc1 | -21% | -26% | 5%
CCCOc1ccc(C(=O)C(CN2CCCC2)c2ccccc2)cc1 (stereo not drawn) | ? | 10µM* | ?
CCOC(=O)c1c(CSc2ccc(CC)cc2)oc2ccc(O)c(CN(C)C)c12 | -24% | ? | 4µM*
O=C1Nc2ccccc2/C1=C/c1cnc[nH]1 | . | . | 1%
CC(C)(CO)NC(=O)c1cnn(-c2nccc(-c3ccc4c(c3)OCO4)n2)c1C1CC1 | -23% | -19% | .
Cc1ccc2c(Cl)cc(Cl)c(OCC(=O)NC(C)(C)C)c2n1 | . | . | 22µM*
COc1cccc(N2C(N)=NC(N)=NC2(C)C)c1 | . | ? | -13%
Cc1ccccc1-c1nc(CN2CCC(C(=O)O)CC2)c(C)o1 | -14% | -12% | 9%
N/C(=N\OC(=O)c1ccc2c(c1)OCO2)c1cccc(Br)c1 | -7% | 4% | 13%
OCC[C@H]1C[C@@H](O)[C@H](O)[C@]2(CCc3ccccc3CO2)O1 | -16% | -9% | -3%
CN(C)CCCNc1cc(N2CCN(C)CC2)ncn1 | -10% | -9% | .
SMILES | VACV mCherry inh | Vaccinia Venus | HCV inhibitor
CC(=O)Oc1cc2c(C(=O)NCCCN3CCOCC3)c(C)oc2c2ccccc12 | i | -17% | 11µM*
COc1ccc(OC)c(Nc2nc(N)nc(CCl)n2)c1 | -8%[7.34 µM] | 0%[7.34 µM] | 4µM*
CN(Cc1cccc2cnccc12)C(=O)c1cc(COc2ccc(F)cc2Cl)on1 | -12% | 1% | 10µM*
COc1ccc(N2CCN(C(=O)C3CCCN(S(=O)(=O)c4ccc(C)cc4)C3)CC2)cc1 (stereo not drawn) | -6% | 3% | 2.5µM*
Cc1ccc(-c2onc(C)c2C)cc1S(=O)(=O)N1CCC(C)CC1 | -27% | ? | .
O=C1N[C@@H](Cc2ccccc2)COC(=O)[C@@H](Cc2ccc(F)cc2)CC/C=C/C[C@H]1CC(=O)N(CCO)Cc1ccccc1 | ? | 11µM* | ?
C/C(=N\NC(=O)COc1ccc(C)cc1[N+](=O)[O-])c1cccs1 | -16% | -4% | -16%
CCCC(=O)Nc1nn(C)c2nc3c(C)cccc3cc12 | -9% | -5% | 6%
Cc1ccc(-n2c(=O)c3ccccc3n(CC(=O)Nc3cccc(C(F)(F)F)c3)c2=O)cc1 | -1% | -15% | .
COc1ccc(CNC(=O)c2ccc(CS(=O)(=O)c3ccc(Br)cc3)o2)cc1 | -12% | 4% | ?
CC(=O)N1CCN(c2ccc(Nc3nc(C)nc4c3oc3ccccc34)cc2)CC1 | -15% | -5% | ?
O=C(NCCn1cc(SCc2ccccc2Cl)c2ccccc21)c1cccs1 | -9% | -14% | .
NC(=O)C(c1ccc(Br)cc1)c1ccc(C(=O)c2ccccc2)cc1 (stereo not drawn) | ? | -14% | 10µM*
